KDM5B inhibitor – blocks human KDM5B histone demethylase activity; 2.6% of 220,000 active; KDM5B demethylase, FDH-coupled NADH fluorescence (FDH is formaldehyde dehydrogenase); Potency, µM (highest dose often 57.7 µM), usual class: inhibitors; Q9UGL1; AID 1347165; also: nearly all actives have a fitted effect of over 70% in size
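Here, H3K4me3 peptide (12.5 µM in substrate mix) is demethylated by KDM5BΔAP, 200 nM final, after 10 min compound exposure. Formaldehyde product is coupled through FDH (0.25 U/mL in mix) to NADH fluorescence; 30-min ΔRFU feeds dose-response curves.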
SNCA viab count – cell viability loss counter-screen. 0.12% of 150,000 active. Potency, µM (series often up to 57.1 µM), actives largely listed as cytotoxic. HEK-293-SNCA-luc viability, GF-AFC fluorescence, 24 h; also: nearly all actives have a fitted effect of over 30% in size
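HEK-293-SNCA-luc cells (1500/well) plated 24 h, then exposed 24 h to a dilution series; GF-AFC added 30 min at 37C, fluorescence 405/540 nm; normalised to medium-only and DMSO wells, Hill fit.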
IP6K1 inh – IP6K1 kinase inhibition; Q92551; IP6K1 kinase, ADP-Glo luminescence, 2 h; hits give low values; activity change, % (series mostly up to about 58 µM); 0.81% of 140,000 active; in the data active = activity change below about -25%
Target sequence (Q92551 whole entry, looked up): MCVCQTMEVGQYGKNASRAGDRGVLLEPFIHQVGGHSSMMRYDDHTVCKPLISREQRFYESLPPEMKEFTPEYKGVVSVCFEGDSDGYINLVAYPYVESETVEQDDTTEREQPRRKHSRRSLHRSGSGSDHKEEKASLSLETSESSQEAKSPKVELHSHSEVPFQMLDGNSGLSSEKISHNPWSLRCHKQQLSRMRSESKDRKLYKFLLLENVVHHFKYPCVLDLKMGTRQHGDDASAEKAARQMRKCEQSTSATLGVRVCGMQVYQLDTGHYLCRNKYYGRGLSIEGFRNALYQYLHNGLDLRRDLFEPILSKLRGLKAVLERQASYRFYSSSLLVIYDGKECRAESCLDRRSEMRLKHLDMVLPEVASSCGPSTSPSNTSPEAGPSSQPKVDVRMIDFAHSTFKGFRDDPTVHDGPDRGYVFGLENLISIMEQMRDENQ
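ADP-Glo luminescence measures ADP made by human IP6K1 during a 2 h RT reaction with ATP/IP6 (mix at 1.3 mM/130 uM); top library doses 57.5 and 19.1 uM final.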
SNCA expr inh – reduces expression of the alpha-synuclein gene; HEK-293 SNCA-luciferase knock-in, luminescence, 24 h; Potency, µM (doses to about 57.2 µM), most hits filed as inhibitors; 0.17% of 140,000 active; also: nearly all actives have a fitted effect of over 45% in size
Hits are given with their value; n = inactive; u = inconclusive; x = no result shown; ! = not active in a repeat; [ ] = remark or other dose. Rows were chosen to be rich in hits. Some 2.8% of all compounds tested hit in one or more screens of this group. Unless noted, calls follow the shape of the dose curve; as a rule, active = well fitted curve in the direction sought with a large enough effect; inconclusive = small, poorly fitted or top-dose-only effect, or another doubt; inactive = no such curve, though single readings can be large; an effect the other way counts as inactive or inconclusive.

SMILES	KDM5B inhibitor	SNCA viab count	IP6K1 inh	SNCA expr inh
CN(C)C[C@@H]1CN(c2ncccn2)C[C@H]1NC(=O)Cc1ccsc1	22µM	n	n	n
CCCCNC(=O)CSc1nc2ccccc2nc1Cc1ccc(C)cc1	n	n	n	n
Cc1ccc(NC(=O)Cc2nc(CSc3nncn3-c3cc(C)ccc3C)cs2)cc1	n	x	x	x
Cn1ncc2c(C(=O)NCCc3ccc(Cl)cc3)cc(-c3ccc(Cl)cc3)nc21	u	n	n	u
c1cnc2nc(-c3c[nH]c4ccccc34)[nH]c2c1	35µM!	n	n	n
CC(=O)N1CCC(N2CC[C@@H](CO)N(C)c3nc(C)ccc3C2)CC1	32µM	n	n	n
CNC(=O)c1cccc(-c2cnc(Nc3ccc(N4CCOCC4)cc3)c3c2CCO3)c1	u	n	n	n
O=C(c1ccncc1)N1CCCC(Cc2nc(C3CCOCC3)no2)C1 (configuration not stated)	u	n	n	n
Cc1cn2nc(C(=O)Nc3ccccc3F)cc2c(N(C)Cc2ccccc2)n1	22µM	n	n	n
CCC(=O)c1ccc(NC(C)=O)cc1O	n	x	x	x
CCOCCCNC(=O)c1nnn2cc(-c3ccccc3)[nH]c(=O)c12	28µM	n	n	n
Cn1c(=O)c2c(nc(SCC(=O)OCc3ccccc3)n2Cc2ccccc2Cl)n(C)c1=O	n	x	x	x
Cc1ccccc1-c1nc(N2CCOCC2)cc2c1CN(Cc1cnn(C)c1)C2=O	39.8µM	n	n	n
Cc1ccc2c(C(=O)N3CCN(CC(C)C)CC3)cc(NC(=O)C3CCC3)cc2n1	22.4µM	n	n	n
CC(=O)c1cc(CC(=O)O)cs1	n	x	x	x
CCc1noc(-c2cccn3c(CNC(=O)COc4ccc(F)cc4)nnc23)n1	22µM	n	n	n
COc1ccc(CCNC(=O)c2ccc3nc(C)cn3c2)cc1	28µM	n	n	n
O=C(Cc1ccccc1)NC1CCN(CCn2nc3n(c2=O)CCCC3)C1 (configuration not stated)	x	x	n	x
O=C(CCC1CCCCC1)Nc1ccc(Nc2ccccc2)cc1	n	x	x	x
O=C(Cc1ccc(F)cc1)NCc1nnc2cc(-c3nc(C4CC4)no3)ccn12	28µM	n	n	n
O=C(CCc1ccnc(N2CCCC2)c1)N1CCN(c2cccc(Cl)c2)CC1	22µM	n	n	u
CCCCNC(=O)c1cc(NC(=O)CC)cc2nc(C)ccc12	25µM	n	n	n
COc1ccc(CCn2c(SCc3ccccc3)nc3c2c(=O)n(C)c(=O)n3C)cc1	n	x	x	x
Cc1csc(NC(=O)c2cnc3c(c2)N(C(=O)Cc2ccc(C(C)C)cc2)CCC3)n1	32µM	u	n	u
COc1ccc(C(NC(=O)CSc2ccc(Br)cc2)c2nccn2C)cc1 (configuration not stated)	n	x	x	x
SMILES	KDM5B inhibitor	SNCA viab count	IP6K1 inh	SNCA expr inh
C#CCNC(=O)c1nc(-c2ccc(Cl)cc2Cl)c2ccccn12	89µM	n	n	u
Cc1nnc(SCC(=O)c2c[nH]c(C(=O)N3CCCC3)c2)n1C1CCCCC1	n	x	x	x
CCN(CC)c1cc(CCC(=O)NCc2ccccc2C)ccn1	u	n	n	n
Cc1ccccc1C(=O)N1C2CCCC1CC(=O)C2	n	n	n	n
CC(C)(CNC(=O)CC1CCCC1)C(N)=O	n	x	x	x
CN(C)C[C@@H]1CN(c2ncccn2)C[C@H]1NC(=O)CCn1cccn1	28µM	n	n	n
CN(Cc1ccccc1)C(=O)C1(C)CCCc2cnc(N(C)C)nc21 (configuration not stated)	32µM	n	n	n
c1ccc(Nc2cc3c(cn2)CN(Cc2ccccn2)CCN3)cc1	31.6µM	n	n	n
CC(C)(Oc1ccccc1)C(=O)Nc1ccccc1C#N	n	x	x	x
CN1CCN(c2cc(=O)c3ccnc(-c4ccccc4F)c3o2)CC1	35.5µM	n	n	n
CN(C)c1ncc2c(n1)C(C)(C(=O)Nc1ccccc1F)CCC2 (configuration not stated)	u	n	n	u
Cc1nn2c(c1-c1ccccc1OCc1ccccc1)N(Cc1ccccc1)CCC2	u	u	n	u
CC(C)NC(NC(=O)c1ccccc1)C(Cl)(Cl)Cl (configuration not stated)	n	x	x	x
O=C(NCc1ccc(F)cc1)c1nc2cccnc2n(Cc2ccccc2)c1=O	x	n	n	n
Cn1cnc2cc(-c3ccc(F)cc3)cc(C(=O)NCC3CCOCC3)c21	35.5µM	n	n	n
COc1ccc(-c2nc(N3CCOCC3)cc3c2CN(Cc2cnn(C)c2)C3=O)cn1	39.8µM	n	n	n
CCc1noc(-c2cn(C3CCCN(C(=O)c4ccc(F)c(Cl)c4)C3)nn2)n1 (configuration not stated)	n	n	n	n
COc1ccc(-c2nc(-c3nnn4c3COC(c3ccc(C)cc3)C4)no2)c(OC)c1 (configuration not stated)	20µM	n	n	n
O=C1Nc2ccc(-c3ccc(Cl)cc3)cc2C(=O)N2CCN(C(=O)C3CCCCC3)C[C@H]12	25.1µM	n	n	u
COc1ccc(-c2cc(C(=O)NC3CCNCC3)c3c(C)nn(-c4ccccc4)c3n2)cc1	79µM	u	n	u
COc1ccccc1CCC(=O)N[C@@H]1CN(c2ccncn2)C[C@H]1CN(C)C	n	n	n	n
O=C(NC[C@H]1O[C@@H](CC(=O)N2CCN(c3ccccn3)CC2)[C@H](O)[C@@H]1O)NC1CCCCC1	25.1µM	n	n	n
Cc1ccc(Nc2nc(N)c(C(=O)C(C)C)s2)c(C)c1	n	x	x	x
Fc1ccc(CCNC(=S)NCc2ccccc2)cc1	n	x	x	x
COc1ccccc1-c1[nH]nc2ncc(-c3ccccc3C)nc12	32µM	n	n	n
SMILES	KDM5B inhibitor	SNCA viab count	IP6K1 inh	SNCA expr inh
CC(C)S(=O)(=O)N1CC(Oc2ccc(-c3noc(-c4cccnc4)n3)cc2)C1	28µM	n	n	n
COc1ccc(OC)c(NC(=O)c2c(C)oc3ccn(Cc4cccc(F)c4)c(=O)c23)c1	25µM	n	n	n
CN(C)c1ccc(-c2nnnn2[C@H]2CO[C@H]3[C@@H]2OC[C@H]3OCc2ccccc2)cc1	31.6µM	n	n	n
CNC(=O)c1cc(NC(=O)C2CCC2)cc2nc(C)ccc12	31.6µM	n	n	n
O=C(c1ccc2nnc(-c3ccc(F)cc3)n2c1)N1CCOCC1	n	n	n	n
FC(F)(F)C1CN(c2cc(N3CCOCC3)ncn2)CCO1 (configuration not stated)	n	n	n	n
COc1ccc(-c2cc(-c3cccnc3)c3cncn3c2)cn1	u	n	n	n
